Menin MLL FP TR = inhibitors of human menin-MLL interaction, mutant MLL peptide. AID 1768. 0.23% of 270,000 active. O00255. Potency, µM (titrated, usually from 61.6 µM), without a hit: top-dose FP activity change, negative = inhibition, usual class: inhibitors. Menin + Texas Red MLL mutant peptide, fluorescence polarization; active = well fitted inhibition curve with a large enough effect in the polarisation, with a control signal flat, not every such curve was filed as active; inconclusive = small, poorly fitted or top-dose-only effect, or effect the other way, or a change in a side signal; inactive = no such curve, though single readings can be large or run the other way; the % refers to the polarisation; also: potency is read from the fitted curve at half-maximal effect; % of control where 0% means no effect
Menin MLL FP FL = menin-MLL binding inhibition, fluorescein peptide; FP activity change, % at 61.4 µM; AID 1766; Fluorescence polarization, fluorescein-MLL peptide displacement from menin; 290,000 tested, under 10 active; active = well fitted curve in the direction sought with a large enough effect in the polarisation, not every such curve was filed as active; inconclusive = small, poorly fitted or top-dose-only effect, or effect the other way, or a change in a side signal; inactive = no such curve, though single readings can be large or run the other way; the % refers to the polarisation; also: % of control where 0% means no effect
CXXC DNA block = inhibitors of human MLL CXXC domain-DNA interaction. Q03164. MLL-CXXC / FITC-HOXA9 DNA fluorescence polarization. Potency, µM (doses to about 115 µM), inactives show at the top dose activity change, negative = inhibition, usual class: inhibitors. 0.037% of 290,000 active. AID 2662; active = well fitted inhibition curve with a large enough effect in the polarisation, with a control signal flat, not every such curve was filed as active; inconclusive = small, poorly fitted or top-dose-only effect, or effect the other way, or a change in a side signal; inactive = no such curve, though single readings can be large or run the other way; the % refers to the polarisation; also: potency is read from the fitted curve at half-maximal effect
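Fluorescence polarization: 7 uM MLL-CXXC (stock) preincubated 5 min with compounds, then 50 nM fluorescein-HOX-A9 DNA (stock) added; 30 min ambient. Buffer 50 mM Tris-HCl pH 7.5, 50 mM NaCl, 1 mM DTT, 0.05% BSA.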
RGS4 inhibitor = human RGS4 inhibition; P49798; Transcreener GDP fluorescence polarization, RGS4-accelerated GTP hydrolysis; Potency, µM (highest dose often 114 µM), for inactives: at the top dose activity change, negative = inhibition, most hits filed as inhibitors; 0.039% of 390,000 active; AID 504845; active = well fitted inhibition curve with a large enough effect; inconclusive = small, poorly fitted or top-dose-only effect; inactive = no such curve, though single readings can be large or run the other way; also: potency is read from the fitted curve at half-maximal effect; % is scaled to controls: 0 for no effect and ±100 for the full control effect; nearly all actives have a fitted effect of over 75% in size
Target sequence (P49798 whole entry, looked up): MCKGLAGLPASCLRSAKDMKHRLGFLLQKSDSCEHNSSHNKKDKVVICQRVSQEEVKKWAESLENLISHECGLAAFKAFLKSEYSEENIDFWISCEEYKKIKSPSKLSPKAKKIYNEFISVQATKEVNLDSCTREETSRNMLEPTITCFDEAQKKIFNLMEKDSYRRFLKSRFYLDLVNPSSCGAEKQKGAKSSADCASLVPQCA
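MLSMR compounds (23 nl, pin-transferred) preincubated 10 min at room temperature with a 500nM (2x) first reagent, then RGS4 at 900nM (2x) plus Transcreener GDP mix added; fluorescence polarization (620/688 nm) read before and after 90 min at 30 °C.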
ERG Ets-DNA blk = blocks human ERG Ets domain binding to DNA; fluorescence polarization, His-ERG Ets domain / labelled DNA; 0.028% of 370,000 active; P11308; Potency, µM (highest dose often 76.9 µM), inactives show at the top dose FP activity, negative = inhibition, actives largely listed as inhibitors; AID 624246; active = well fitted inhibition curve with a large enough effect in the polarisation, with a control signal flat; inconclusive = small, poorly fitted or top-dose-only effect, or effect the other way, or a change in a side signal; inactive = no such curve, though single readings can be large or run the other way; the % refers to the polarisation;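 also: polarization taken with two DNA probes labelled with fluorescein and Texas red; potency is read from the fitted curve at half-maximal effect; % of control where 0% means no effect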
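His-tagged ERG Ets domain (1 uM in the protein solution; 300mM KCl, 50mM Tris-HCl, 1mM EDTA, 1mM DTT, pH 7.5) received compound, then a probe mix of 5 nM fluorescein-DNA and 100nM Texas-615-DNA. Fluorescence polarization was read for both dyes.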
PTAP TSG101 blk = blocks PTAP/TSG101 interaction to inhibit HIV-1 budding. Q99816. Fluorescence polarization, FITC-PTAP peptide / Tsg101 binding. Potency, µM (highest dose often 115 µM), for inactives: at the highest dose activity change, negative = inhibition, most hits filed as inhibitors. 340,000 tested, under 10 active. AID 493005; active = well fitted inhibition curve with a large enough effect in the main read-out, with a control signal flat, not every such curve was filed as active; inconclusive = small, poorly fitted or top-dose-only effect, or effect the other way, or a change in a side signal; inactive = no such curve, though single readings can be large or run the other way; also: potency is read from the fitted curve at half-maximal effect; % of control where 0% means no effect
Target sequence (Q99816 whole entry, looked up): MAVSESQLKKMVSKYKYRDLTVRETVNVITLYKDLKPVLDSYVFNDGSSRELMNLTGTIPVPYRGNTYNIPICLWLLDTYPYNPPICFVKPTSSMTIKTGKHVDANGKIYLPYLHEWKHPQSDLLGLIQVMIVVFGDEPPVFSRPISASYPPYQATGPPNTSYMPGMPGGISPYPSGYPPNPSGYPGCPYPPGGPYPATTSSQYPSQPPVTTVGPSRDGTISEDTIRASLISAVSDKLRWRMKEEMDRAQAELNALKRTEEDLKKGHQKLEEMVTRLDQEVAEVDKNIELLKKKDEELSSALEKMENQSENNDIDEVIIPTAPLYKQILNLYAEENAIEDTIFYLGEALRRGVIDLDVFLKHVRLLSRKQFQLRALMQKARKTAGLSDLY
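FP read-out: FITC-PTAP peptide, 50 nM final, binding Tsg101 binding domain, 10 uM final; 20 min, r.t.; 10 mM HEPES pH 7.5, 0.15 M NaCl, 0.01% Tween 20, 3 mM EDTA, 0.1 mM TCEP.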
An asterisk follows results filed as active; ! = not confirmed by another sample; [ ] = remark or other dose. Many of the other results were omitted from the sample, so hits are more common in it than they were.

How did NC(N)=NN=C(/C=C/c1ccc([N+](=O)[O-])o1)/C=C/c1ccc([N+](=O)[O-])o1 do in these assays?
Menin MLL FP TR: -8%; Menin MLL FP FL: inconclusive; CXXC DNA block: 5%

What do the screens show for `CCCCOP(=O)(OCCCC)C(Nc1ccc(C(=O)OCC)cc1)c1ccncc1` (centres undefined)?
Menin MLL FP TR: 3.2µM*; Menin MLL FP FL: -14; CXXC DNA block: 12%; RGS4 inhibitor: -14%[56.9 µM]; ERG Ets-DNA blk: -2%; PTAP TSG101 blk: -3%

What do the screens show for `CCOC(=O)N1CCCN(/[N+]([O-])=N/Oc2ccc([N+](=O)[O-])cc2[N+](=O)[O-])CC1`?
Menin MLL FP TR: inconclusive; Menin MLL FP FL: -9; RGS4 inhibitor: -25%

How did CC1CC2OC2/C=C\C=C/C(=O)Cc2c(Cl)c(O)cc(O)c2C(=O)O1 (centres undefined) do in these assays?
Menin MLL FP TR: inconclusive; Menin MLL FP FL: 1

How did O=C(CN1CCCC1)Nc1ccc(Cl)cc1C(=O)c1ccccc1 do in these assays?
Menin MLL FP TR: -18%; Menin MLL FP FL: -2; CXXC DNA block: -15%; RGS4 inhibitor: -8%; ERG Ets-DNA blk: 13µM*; PTAP TSG101 blk: 1%

What do the screens show for `C=C1CCC(O)C/C1=C\C=C1/CCCC2(C)C1CCC2C(C)CCCC(C)C` (centres undefined)?
Menin MLL FP TR: -16%[24.8 µM]; Menin MLL FP FL: inconclusive

Results for O=C(O)CCCC[C@@H]1SC[C@H]2NC(=O)N[C@@H]12 ?
Menin MLL FP TR: 2%[24.8 µM]; Menin MLL FP FL: -6

How did O=C(CCN1CCCCC1)Nc1ccc(Cl)cc1C(=O)c1ccccc1 do in these assays?
Menin MLL FP TR: inconclusive; Menin MLL FP FL: -1; CXXC DNA block: 0%; RGS4 inhibitor: 14%; ERG Ets-DNA blk: 8%; PTAP TSG101 blk: -4%

Results for CN1C2CCC1CC(OC(=O)c1cc(Cl)cc(Cl)c1)C2 (centres undefined) ?
Menin MLL FP TR: 2%; Menin MLL FP FL: 1; CXXC DNA block: -10%; RGS4 inhibitor: 30µM*!; ERG Ets-DNA blk: 5%; PTAP TSG101 blk: -4%

What do the screens show for `O=C(O)[C@H]1[C@H]2CN[C@H](C(=O)O)[C@H]21`?
Menin MLL FP TR: -14%[24.8 µM]; Menin MLL FP FL: -8; RGS4 inhibitor: 6µM*

How did CC[C@H](CC[C@@H](C)C1CC[C@H]2[C@@H]3CC=C4C[C@@H](O)CC[C@]4(C)[C@H]3CC[C@]12C)C(C)C (some centres undefined) do in these assays?
Menin MLL FP TR: 2%[24.8 µM]; Menin MLL FP FL: 0; RGS4 inhibitor: inconclusive

Results for [Hg+][c]1ccccc1 ?
Menin MLL FP TR: -8%; Menin MLL FP FL: -2; CXXC DNA block: 15%

What do the screens show for `Cc1cc2cc(CNC(=O)Nc3ccc(Cl)c(Cl)c3)ccc2n1C`?
Menin MLL FP TR: inconclusive; Menin MLL FP FL: -8; CXXC DNA block: 0%; RGS4 inhibitor: 5%; ERG Ets-DNA blk: -21%; PTAP TSG101 blk: -7%

Results for CCCCCCCSc1cc(OC)c(CCN(C)C)cc1OC ?
Menin MLL FP TR: 7.1µM*; Menin MLL FP FL: 1; CXXC DNA block: inconclusive; RGS4 inhibitor: -36%; ERG Ets-DNA blk: 4%; PTAP TSG101 blk: 0%

How did Cc1onc(-c2ccccc2Cl)c1C(=O)NCc1ccc2c(c1)cc(C)n2C do in these assays?
Menin MLL FP FL: inconclusive; CXXC DNA block: 1%; RGS4 inhibitor: -41%; ERG Ets-DNA blk: 25µM*; PTAP TSG101 blk: 1%

How did CN(N=O)c1cc(O)ccc1O do in these assays?
Menin MLL FP TR: inconclusive; Menin MLL FP FL: -1; CXXC DNA block: -6%; RGS4 inhibitor: 24µM*

Results for FC1(F)C(F)(F)C(F)(F)C2(F)C(F)(F)C(F)(F)C(F)(F)C(F)(F)C2(F)C1(F)F (centres undefined) ?
Menin MLL FP TR: -4%; Menin MLL FP FL: inconclusive; CXXC DNA block: inconclusive
